Rows were chosen to be rich in hits. Some 11% of all compounds tested hit in one or more screens of this group.
Pf growth 96h = Primary qHTS for delayed death inhibitors of the malarial parasite plastid, 96 hour incubation; Potency, µM (doses to about 28.7 µM), inactives show at the highest dose activity change, negative = inhibition, hits mostly inhibitors; 320,000 tested, 6.9% active; P. falciparum luciferase reporter growth, 96 h
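Compounds incubated with erythrocytes infected by luciferase-expressing P. falciparum (2% hematocrit, 0.05% parasitemia final) for 96 hours, 37 C in 5% CO2. Growth inhibition scored as decreased luciferase luminescence.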
AmpC detergent = qHTS Inhibitors of AmpC Beta-Lactamase (assay with detergent); P00811; AmpC hydrolysis of nitrocefin, absorbance 480 nm, 0.01% Triton; Potency, µM (doses to about 114 µM), for inactives: at the top dose activity change, negative = inhibition, hits mostly inhibitors; 370,000 tested, 0.041% active; AID 485294, 2010;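 also: 0% = no-compound wells and -100% = no-enzyme wells; nearly all actives have a fitted effect of over 25% in size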
Target sequence (P00811 whole entry, looked up): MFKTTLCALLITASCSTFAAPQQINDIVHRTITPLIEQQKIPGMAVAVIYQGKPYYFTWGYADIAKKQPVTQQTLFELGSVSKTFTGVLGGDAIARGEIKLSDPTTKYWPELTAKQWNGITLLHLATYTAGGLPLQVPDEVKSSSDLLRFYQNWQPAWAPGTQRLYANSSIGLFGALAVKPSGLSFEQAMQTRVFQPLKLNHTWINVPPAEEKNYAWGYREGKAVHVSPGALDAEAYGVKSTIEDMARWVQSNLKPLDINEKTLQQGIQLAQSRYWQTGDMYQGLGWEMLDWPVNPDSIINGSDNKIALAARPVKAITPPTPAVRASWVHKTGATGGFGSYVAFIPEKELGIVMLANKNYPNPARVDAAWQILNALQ
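AmpC (5.3 nM in the dispensed reagent) in 20 mM phosphate pH 7.0 with 0.01% (detergent screen) or 0.0001% Triton X-100 was preincubated with compounds for 15 min at room temperature. Nitrocefin was then added from an 800 uM solution, and hydrolysis was followed at 480 nm.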
Pf growth 48h = Primary qHTS for delayed death inhibitors of the malarial parasite plastid, 48 hour incubation; P. falciparum luciferase growth in erythrocytes, 48 h; Potency, µM (series often up to 28.7 µM), for the others: top-dose activity change, negative = inhibition, most hits filed as inhibitors; 310,000 tested, 5.9% active; AID 504832, 2011
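Firefly luciferase activity from engineered P. falciparum reports growth; inhibitors lower the luminescent signal. Cultures contained 2% hematocrit erythrocytes at 0.1% final parasitemia.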
AmpC inh no detg = qHTS Inhibitors of AmpC Beta-Lactamase (assay without detergent); AmpC nitrocefin hydrolysis, absorbance 480 nm, 0.0001% Triton; Potency, µM (doses to about 57.1 µM), inactives show at the top dose activity change, negative = inhibition, hits mostly inhibitors; 330,000 tested, 0.52% active; AID 485341, 2010;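 also: plate controls were no compound for no effect and no enzyme for full effect; nearly all actives have a fitted effect of over 20% in size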
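20 mM phosphate pH 7.0 + 0.01% (detergent screen) or 0.0001% Triton X-100; 5.3 nM AmpC reagent; cpd preinc 15 min RT; nitrocefin (800 uM stock) to start; A480 q20 s × 4 min; Activity was normalised to no-enzyme and no-compound control wells.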
HCV inhibitor = qHTS Assay for Inhibitors of Hepatitis C Virus (HCV). Huh7.5.1 HCVcc-Cre infection, luciferase reporter, 44 h. Potency, µM (titrated, usually from 41.8 µM), without a hit: at the highest dose activity change, negative = inhibition, actives largely listed as inhibitors. 340,000 tested, 3.4% active. AID 651820, 2012
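1,000 cells/well; 4 h culture; + compound; + HCVcc-Cre (~0.5 moi); 44 h; luciferase substrate, RT 15 min; read 15 sec.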
AMA1 RON2 block = qHTS for Inhibitors of AMA1-RON; Towards Development of Antimalarial Drug Lead: Primary Screen; Potency, µM (highest dose often 58.2 µM), for inactives: at the highest dose activity change, negative = inhibition, usual class: inhibitors; AlphaScreen AMA1-biotinylated RON2 peptide binding; AID 720542, 2013; Plasmodium falciparum AMA1 (3D7) - RON2 peptide interaction; 360,000 tested, 0.2% active;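 also: 0% = vehicle wells and -100% = peptide control; nearly all actives have a fitted effect of over 45% in size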
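AMA1 (3D7) with his tag at 25 nM final met compounds first, then biotinylated RON2 peptide at 25 nM; detection used donor plus acceptor beads, 10 µg/mL apiece, read by AlphaScreen after 30 min at room temperature.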
Starred values were filed as active, the others as inactive; ? = inconclusive; . = not tested or not shown; ! = not confirmed by another sample; [ ] = dose if it differs, or a comment. Calls follow the shape of the dose curve; as a rule, active = well fitted curve in the direction sought with a large enough effect; inconclusive = small, poorly fitted or top-dose-only effect, or another doubt; inactive = no such curve, though single readings can be large; an effect the other way counts as inactive or inconclusive. Unless noted, % is scaled to controls: 0 for no effect and ±100 for the full control effect; potency is read from the fitted curve at half-maximal effect.

SMILES	Pf growth 96h	AmpC detergent	Pf growth 48h	AmpC inh no detg	HCV inhibitor	AMA1 RON2 block
Cc1ccc(-n2nc3cc(C)c(NC(=O)COc4ccccc4)cc3n2)cc1	.	6.2%	.	.	.	.
Cc1onc(C(=O)N2CCN(c3ccccc3)CC2)c1[N+](=O)[O-]	?	-6.5%	?	-31.6%	3.5%	-0.9%
CCc1c(C)c2cc3c(c(C)c2oc1=O)OCN(CCc1ccccc1F)C3	.	7.8%	.	.	.	.
CCN(C(=O)CCc1nc(-c2ccc(C)cc2)no1)c1cc(C)ccc1C	.	9.6%	.	.	.	.
COc1ccc(NC(=O)CSC2=C(C#N)C(c3ccco3)C(C(=O)Nc3nc4ccccc4s3)=C(C)N2)cc1 (configuration not stated)	.	.	.	.	?	0.8%
Cc1ccc2c(=O)c(C(=O)c3cccc(Cl)c3)cn(CC(=O)Nc3ccccc3C(F)(F)F)c2n1	.	5.4%	.	.	.	.
Clc1ccc2c(c1)nc1n2CCCC1	0.0%	3.4%	12.0%	-9.1%	25.1µM*	-1.7%
O=C1CCCc2[nH]c3cccc(/C(=C/c4ccccc4)c4ccccc4)c3c21	11.7µM*	-8.1%	-15.5%	-20.7%	1.0%	-10.0%
Cc1c(Cl)cccc1Nc1ccccc1C(=O)O	13.5µM*!	-1.4%	?	-32.1%	-2.8%	-8.4%
N#CCCCn1c(-c2ccccc2)noc1=O	3.7µM*	-10.6%	6.6%	-5.6%	7.5%	3.5%
O=C(Nc1ccc(N2CCN(C(=O)c3ccccc3)CC2)cc1)c1cccnc1	17.8%	-6.8%	-9.1%	2.0%	5.3%	-26.4%
O=C(Nc1ccc(NC(=O)c2ccc([N+](=O)[O-])o2)cc1Cl)c1ccco1	18.8%	-1.3%	11.7µM*	-10.6%	?	8.0%
Cc1ccc(Cn2ncc3c(N4CCN(Cc5ccc(Cl)cc5)CC4)ncnc32)cc1	-14.4%	-2.0%	?	-13.0%	4.47µM*	-19.0%
O=C(Nc1cccc(S(=O)(=O)N2CCOCC2)c1)c1cn(-c2ccccc2)nc1-c1ccccc1	10.4µM*	-14.4%	-28.4%	21.6%	15.5%	-25.1%
Cn1c2cc(Br)sc2c2cnn(Cc3c(F)cccc3F)c(=O)c21	1.3%	7.3%	25.3%	-9.6%	.	.
O=C(Cn1c2ccccc2c(=O)c2ccccc21)Nc1ccccc1F	?	-2.1%	?	-24.0%	1.8%	-4.4%
c1ccc2[nH]c(SCc3cn4cccnc4n3)nc2c1	9.8%	4.0%	69.7%	-17.2%	6.6%	0.9%
CCN(C/C=C/c1ccccc1OC)Cc1ccccc1	108.8%	-8.2%	6.4%	-12.8%	-4.6%	-22.6%
COc1cc2nc(NCc3ccccc3)n3nc(-c4ccccc4)nc3c2cc1OC	.	27.3%	.	.	.	.
c1ccc(-c2cnnc(SCc3cn4cccnc4n3)n2)cc1	9.28µM*	?	10.4µM*	-11.7%	7.4%	1.9%
COc1ccccc1NC(=O)c1sc2nc(C)c(C(=O)Nc3ccc(C)cc3C)c(-c3cccs3)c2c1N	.	10.1%	.	.	.	.
COc1ccc(OC)c(/C(O)=C/C(=O)C(=O)Nc2ccccc2OC)c1	14.7µM*	5.6%	.	-13.0%	-12.5%	48.2%
Cn1c2ccccc2c(=O)c2c(=O)n(Cc3ccccc3)c(-c3ccc(F)cc3)nc21	5.22µM*	-8.0%	?	-20.7%	-3.8%	-12.7%
COc1ccccc1Nc1nc(N)nc(CCl)n1	-10.2%	-0.9%	?	-2.3%	4.47µM*	36.0%
Nc1cccc(C(=O)OCC(=O)NC2CCCc3ccccc32)c1 (configuration not stated)	19.4%	?	11.7µM*	-23.9%	-12.7%	-2.1%
SMILES	Pf growth 96h	AmpC detergent	Pf growth 48h	AmpC inh no detg	HCV inhibitor	AMA1 RON2 block
CCn1cc(S(=O)(=O)CC(=O)Nc2ccc(C)cc2)c2ccccc21	2.62µM*	-10.0%	5.6%	-12.1%	-15.6%	-2.8%
CC1CCN(C(=O)CSc2nc(-c3ccc(C(C)C)cc3)no2)CC1	.	-1.5%	.	.	.	.
CN(C)CCCNC(=O)C[C@H]1C[C@H](C(=O)N2CCOCC2)[C@@]2(CCC3CCCC3)c3[nH]c4cc(CCC(=O)N(C)C)ccc4c3CCN2C1=O	.	.	.	186.7%	29.1%	-5.2%
CCCC(=O)Nc1nc(C)c(-c2csc(Nc3ccccc3C)n2)s1	?	1.5%	11.7µM*	-5.7%	-1.9%	43.2%
Cc1nc(-c2ccc(S(=O)(=O)N3CCCN(CCc4ccccc4)CC3)s2)cs1	4.15µM*	3.4%	?	42.1%	?	?
Cc1ccc(C)c(CN2C(=O)c3ccccc3S(=O)(=O)c3ccc(C(=O)N4CCc5ccccc54)cc32)c1	.	-7.5%	.	.	.	.
COc1ccc(-n2cc(CNCCCn3ccnc3)c(-c3cccc(F)c3)n2)cc1	-13.4%	1.3%	1.47µM*	124.4%	?	-5.7%
O=C(c1cccc(Cl)c1)c1nn(-c2ccccc2)c(=O)cc1C(F)(F)F	13.1µM*	-4.3%	?	-14.5%	21.3%	-14.1%
Cc1ccccc1-c1nn2c(=O)cc(CN3CCN(C(=O)c4ccc(C(C)(C)C)cc4)CC3)nc2s1	.	-8.4%	.	.	.	.
CCCCC(=O)NC(c1cccc([N+](=O)[O-])c1)c1ccc2cccnc2c1O (configuration not stated)	.	.	.	.	?	31.1%
CC(C)c1ccc(S(=O)(=O)c2nnn3c2nc(N2CCCCC2)c2sccc23)cc1	.	-0.9%	.	.	.	.
CCOC(=O)C1CCN(C(=O)CSc2n[nH]c(-c3ccc(OC)cc3)n2)CC1	.	14.8%	.	.	.	.
COc1cccc(/C(O)=C/c2nc3ccc(C(=O)NCCc4cccc(C)c4)cc3[nH]c2=O)c1	-10.2%	?	8.28µM*	11.2µM*	?	119.6%
COC(=O)c1ccccc1NC1=C/C(=N\S(=O)(=O)c2ccc(C(=O)O)cc2)c2ccccc2C1=O	12.8%	-5.9%	1.47µM*	-40.5%	10µM*	?
